In PubChem BioAssay (NCI) one finds growth data, which are given here for 28 molecules.

Compounds without any hit were thinned out: in the full panel of roughly 83,000, 20% have a hit.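 Negative percent growth values reflect cell death: -40 means 40% of the cells present at the start died, and -100 means all died.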 Unmarked numbers belong to inactive results. Calls of active or inactive are those of the source. The calls were made as follows: active = growth percent below 10; inactive = the rest.

What all share (experiment): NCI-60 one-dose screen, 48 h (100 = growth as untreated, 0 = no growth, -100 = all killed)
Common to all, as to details: 10 µM unless noted

Test [1] has as its system T-47D breast.
Test [2] deals with BT-549 breast.
The subject of test [3] is MDA-MB-435 melanoma.
The subject of test [4] is SW-620 colon.
Test [5] deals with MCF7 breast.
The test system of test [6] is HCT-116 colon.
Test [7] concerns HCC-2998 colon.
The subject of test [8] is KM12 colon.

Regarding `COc1cc(NC(=O)c2cc(OC)c3ccn(C)c3c2)cc2c1C[C@]1(C)CC[C@@H](O)C(C)(C)[C@H]1O2`, the growth was 57.5% in test [1]; 36.9% in test [2]; 64% in test [3]; 57.7% in test [4]; 38.5% in test [5]; 43.6% in test [6]. Further, the figures for the growth in test [7] and in test [8] were 74.6% and 65.3%, respectively.
On to `CCC(C)Nc1ccc(N)cc1` (centres undefined), for which the growth in test [1] is 16.2%; in test [2] it was 31.7%; in test [3], 12.7%; in test [4], 29.9%; in test [5], 3.94% (active); in test [6], -34.8% (active). In addition, the results for the growth in test [7] and in test [8] were 28.4% and 8.28% (active), respectively.
As to `C=C1c2c(Cl)ccc(O)c2C(O)=C2C(=O)[C@]3(O)C(O)=C(C(N)=O)C(=O)[C@@H](N(C)C)[C@@H]3[C@@H](O)[C@H]12`, the growth is 21.8% in test [1]; -19.7% (active) in test [2]; 12.7% in test [3]; 16.4% in test [4]; 29.8% in test [5]; 2.75% (active) in test [6]. Besides, the growth in test [7] was 8.18% (active); in test [8], 1.27% (active).
Turning to `C=CC(=O)NC(=O)Nc1ccccc1Cl`, the growth is 65.8% in test [1]; 75.3% in test [2]; 82.4% in test [3]; 53.6% in test [4]; 27.1% in test [5]; 55.5% in test [6]. Besides, the growth in test [7] is 110%; in test [8], 96.4%.
Turning to `O=C(O)c1ccc(-n2cc(/C=N/Nc3ccc(F)cc3)c(-c3cccc(C(F)(F)F)c3)n2)cc1`, the growth in test [1] is 73.2%; in test [2], 95.4%; in test [3], 57.8%; in test [4] it was 63.3%; in test [5], 46.4%; in test [6], 66.3%. Moreover, the growth in test [7] is 55.2%; in test [8], 52.8%.
Take `O=C(Nc1ccc(-n2ccc3c(NC(=O)c4ccccc4)nccc32)cc1)Nc1ccc(Cl)c(Cl)c1`: the growth in test [1] was 20.7%; in test [2], 40.3%; in test [3], -58.9% (active); in test [4], -64.6% (active); in test [5], -91.9% (active); in test [6] it was -94.5% (active). Besides, the growth in test [7] was -57.6% (active); in test [8], -49.1% (active).
For `CN1CCN(Cn2nc(-c3cc(F)c(Cl)cc3Cl)n(/N=C/c3ccc(N(C)C)cc3)c2=S)CC1`, the growth in test [1] is 93.7%; in test [2], 67.1%; in test [3] it was -7.65% (active); in test [4] it was 70.5%; in test [5] it was 112%; in test [6] it was 82.1%. Also, the growth in test [7] was 98%; in test [8], 88.8%.
Consider `C=C1C(=O)O[C@H]2[C@H]1CC/C(COC(=O)n1ccnc1C)=C\CC[C@@]1(C)O[C@@H]21`, for which the growth in test [1] is 85%; in test [2], 97.3%; in test [3], 99.5%; in test [4], 85%; in test [5], 87.8%; in test [6], 89%. For the same molecule, the growth in test [7] and in test [8] was 103% throughout.
In the case of `CC(C)CNCC(=O)Nc1ccc(Cc2ccc(NC(=O)CNCC(C)C)cc2)cc1`, the growth was 68% in test [1]; 51.7% in test [2]; 88.5% in test [3]; 77.5% in test [4]; 43.8% in test [5]; 36.4% in test [6]. The growth in test [7] was 36.6%; in test [8], 67.7%.
Take `O=C1CN(CCN2CC(=O)NC(=O)C2)CC(=O)N1`: the growth was 99.2% in test [1]; 96.6% in test [2]; 90.4% in test [3]; 118% in test [4]; 104% in test [5]; 93.6% in test [6]. For the same molecule, the growth was 112% in test [7] and 99.5% in test [8].
In the case of `CCOc1ccc(-n2c(-c3cc(OC)c(OC)c(OC)c3)nnc2-c2ccc(OC)cc2N)cc1`, the growth in test [1] was 43.4%; in test [2] it was 84%; in test [3], 81.3%; in test [4] it was 67.2%; in test [5], 40.6%; in test [6], 63.7%. Further, the growth in test [7] was 82.4%; in test [8], 37.8%.
`O=C(CSc1nnc(-c2cc3c([nH]c4ccccc43)c(-c3cccc(O)c3)n2)n1-c1ccccc1)c1ccccc1`: the growth is 53% in test [1]; 56% in test [2]; -33.3% (active) in test [3]; 50% in test [4]; 13.7% in test [5]; 29.7% in test [6]. The growth is 96% in test [7] and 60.1% in test [8].
On to `CCCC(C)(C)COC(=O)c1cccc(N)c1`, for which the growth in test [1] is 92%; in test [2], 79.9%; in test [3], 111%; in test [4] it was 104%; in test [5], 91.7%; in test [6], 84.9%. Also, the growth was 96.9% in test [7] and 106% in test [8].
For the molecule `CCCN1C(=O)CSC1=Nc1ccc2cc3ccc(N=C4SCC(=O)N4CCC)cc3nc2c1`, the growth in test [1] is 12.1%; in test [2], 41.7%; in test [3], 40.5%; in test [4], 70.3%; in test [5], 16.8%; in test [6] it was 37%. Moreover, the growth was 64.2% in test [7] and 36.7% in test [8].
As for `Nc1ncnc2c1ncn2C1OC(COC(c2ccccc2)(c2ccccc2)c2ccccc2)C(O)C1O` (centres undefined), the growth in test [1] is 103%; in test [2], 94%; in test [3], 99.6%; in test [4] it was 98%; in test [5], 94.2%; in test [6], 92.4%. Besides, the growth was 78.9% in test [7] and 99.2% in test [8].
Take `CCN1CCN(Cc2ccc(NC(=O)Nc3cccc(-n4ccc5c(NC(=O)c6ccccc6)nccc54)c3)cc2C(F)(F)F)CC1`: the growth was 74.7% in test [1]; 89.5% in test [2]; 9.58% (active) in test [3]; 86.6% in test [4]; 31.4% in test [5]; 75.8% in test [6]. In addition, the growth is 102% in test [7] and 53.1% in test [8].
For the molecule `c1cncc(-c2nc3ccccc3[nH]2)c1`, the growth in test [1] was 103%; in test [2], 100%; in test [3] it was 121%; in test [4], 85.1%; in test [5], 85.1%; in test [6], 93.8%. Also, the growth in test [7] is 92.2%; in test [8], 97.5%.
Regarding `c1ccc2c(c1)Oc1cccnc1-n1nccc1-2`, the growth in test [1] was 105%; in test [2] it was 101%; in test [3] it was 107%; in test [4], 102%; in test [5], 98.6%; in test [6], 104%. The growth was 110% in test [7] and 100% in test [8].
`O=C(Nc1ccc(-n2cc(-c3ccncc3)c(-c3ccc(O)c(Cl)c3)n2)cc1)c1ccc(Cl)c(Cl)c1`: the growth in test [1] was 36.5%; in test [2] it was 29.3%; in test [3], 27.1%; in test [4], 37.3%; in test [5], 28.5%; in test [6] it was 12.3%. Further, the results for the growth in test [7] and in test [8] were 33.2% and 24.6%, respectively.
For `COc1cc2c(cc1OCCCCC(=O)Nc1ccc(-c3nc4ccccc4s3)cc1)N=C[C@@H]1CCCN1C2=O`, the growth in test [1] was 14.7%; in test [2] it was -76.4% (active); in test [3] it was -70.8% (active); in test [4], -16.9% (active); in test [5], 1.14% (active); in test [6], 5.56% (active). Besides, the growth in test [7] is -62% (active); in test [8], -58.7% (active).
In the case of `COc1ccc(CCNC=O)cc1OC`, the growth is 99.7% in test [1]; 96.1% in test [2]; 103% in test [3]; 93.4% in test [4]; 94.1% in test [5]; 100% in test [6]. The figures for the growth in test [7] and in test [8] were 104% and 102%, respectively.
For the molecule `C[C@]12O[C@H]1[C@H](O)c1c(cc(O)c3c1C(=O)c1cccc(O)c1-3)C2=O`, the growth was 100% in test [1]; 95.5% in test [2]; 104% in test [3]; 113% in test [4]; 97.9% in test [5]; 93.4% in test [6]. The values for the growth in test [7] and in test [8] were 112% and 103%, respectively.
With `CN1C(=O)C2(SCC(C(=O)NCC(=O)OC(C)(C)C)N2C(=O)C2CCCCC2)c2ccccc21` (centres undefined), the growth in test [1] is 82.9%; in test [2], 109%; in test [3], 104%; in test [4], 98.7%; in test [5], 97.9%; in test [6], 96.3%. Besides, the figures for the growth in test [7] and in test [8] were 106% and 101%, respectively.
As to `CCCCCCCCCCCCCCCCNc1ccccc1`, the growth in test [1] was 88.6%; in test [2] it was 71.7%; in test [3] it was 111%; in test [4], 108%; in test [5], 90.1%; in test [6] it was 101%. For the same molecule, the growth in test [7] was 105%; in test [8], 88.7%.
`S=c1ssnc1-c1ccccn1`: the growth in test [1] is 27.1%; in test [2], 49.5%; in test [3], 36%; in test [4] it was 5.79% (active); in test [5] it was 27.4%; in test [6], 6.31% (active). Further, the growth in test [7] is 50.8%; in test [8], 32.8%.
As for `O=c1c2ccccc2[nH]n1Cc1ccc2c(c1)OCO2`, the growth in test [1] is 88.9%; in test [2], 107%; in test [3], 105%; in test [4] it was 108%; in test [5], 90.8%; in test [6], 99.9%. Besides, the growth in test [7] is 106%; in test [8] it was 102%.
Regarding `COc1ccc(NC(=O)Nc2ccc(-c3ccc(OC)c(OC)c3)nc2C)cc1`, the growth was 60.4% in test [1]; 50.4% in test [2]; 65.2% in test [3]; 64.8% in test [4]; 65.1% in test [5]; 49.4% in test [6]. For the same molecule, the growth in test [7] is 83.1%; in test [8], 45.3%.
With `COc1ccc(C2=NN(C(=O)COc3ccc(Cl)cc3)C(O)(c3cc(F)c(Cl)cc3Cl)C2)cc1OC` (centres undefined), the growth in test [1] is -51.1% (active); in test [2] it was -76% (active); in test [3] it was 8.66% (active); in test [4] it was -84.8% (active); in test [5] it was 7.79% (active); in test [6] it was -69.1% (active). In addition, the growth in test [7] was 78.4%; in test [8], 60.4%.
